Source: PubChem
APEX1 inh = blocks human APE1 abasic DNA cleavage; recombinant APE1, TAMRA/BHQ-2 abasic DNA cleavage fluorescence; actives 0.35% (n = 350,000); Potency, µM (series often up to 65.8 µM), inactives show top-dose activity change, negative = inhibition, most hits filed as inhibitors; P27695;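 further: plate controls were vehicle for no effect and reference inhibitor for full effect; nearly all actives have a fitted effect of over 55% in size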
Target sequence (P27695 whole entry, looked up): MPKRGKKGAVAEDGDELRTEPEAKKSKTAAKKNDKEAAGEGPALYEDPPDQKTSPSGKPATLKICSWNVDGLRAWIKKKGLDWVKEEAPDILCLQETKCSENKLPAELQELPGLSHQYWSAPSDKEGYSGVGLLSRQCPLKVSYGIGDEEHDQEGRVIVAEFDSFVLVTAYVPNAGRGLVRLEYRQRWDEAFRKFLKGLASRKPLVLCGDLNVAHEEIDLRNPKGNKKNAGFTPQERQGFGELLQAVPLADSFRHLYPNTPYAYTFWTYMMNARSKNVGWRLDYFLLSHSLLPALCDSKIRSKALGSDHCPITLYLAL
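Enzyme (0.75 nM final) and test compound are incubated 15 min at room temperature before adding 50 nM quenched THF abasic-site duplex. Cleavage dequenches TAMRA, followed at 525/598 nm over three reads one minute apart.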
KDM4E inh = inhibitors of human JMJD2E histone demethylase; B2RXH2; JMJD2E catalytic domain, FDH-coupled NADH fluorescence (FDH is formaldehyde dehydrogenase); Potency, µM (top dose mostly 57.1 µM), inactives show at the top dose activity change, negative = inhibition, actives largely listed as inhibitors; actives 1.6% (n = 230,000); active means well fitted inhibition curve with a large enough effect, not every such curve was filed as active; inconclusive means small, poorly fitted or top-dose-only effect, or another doubt; inactive means no such curve, though single readings can be large or run the other way;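 further: 0% = wells with enzyme and -100% = buffer wells without enzyme; nearly all actives have a fitted effect of over 50% in size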
Target sequence (B2RXH2 1-337 limits assumed): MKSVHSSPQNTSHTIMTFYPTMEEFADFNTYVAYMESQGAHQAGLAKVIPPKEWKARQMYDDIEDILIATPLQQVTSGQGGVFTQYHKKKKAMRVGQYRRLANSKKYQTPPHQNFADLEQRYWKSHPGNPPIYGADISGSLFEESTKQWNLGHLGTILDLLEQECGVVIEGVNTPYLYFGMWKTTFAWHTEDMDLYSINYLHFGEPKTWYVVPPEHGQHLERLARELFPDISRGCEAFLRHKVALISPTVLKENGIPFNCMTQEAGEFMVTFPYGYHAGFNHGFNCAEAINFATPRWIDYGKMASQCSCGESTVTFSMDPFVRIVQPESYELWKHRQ
KAT2A inh = blocks human GCN5L2 histone acetyltransferase. GCN5L2 HAT assay, ThioGlo1 CoA-SH fluorescence. Q92830. Potency, µM (series often up to 58.9 µM), inactives show top-dose activity change, negative = inhibition, most hits filed as inhibitors. actives 0.21% (n = 390,000)
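Free CoA generated was detected with ThioGlo1 (50uM) fluorescence at Ex340nm/Em540nm, read immediately and after 20 min at room temperature. Enzyme, 20 nM in HEPES pH 7.5 buffer, saw compounds 15 min before adding 75uM H3(1-25) peptide and 70uM acetyl-CoA.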
TDP1 block = blocks human tyrosyl-DNA phosphodiesterase 1; Q9NUW8; recombinant TDP1, AlphaScreen DNA substrate cleavage; Potency, µM (highest dose often 130 µM), inactives show at the top dose activity change, negative = inhibition, hits mostly inhibitors; actives 0.28% (n = 350,000); AID 485290; further: nearly all actives have a fitted effect of over 40% in size
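Enzyme-compound mixtures sat 15 min at room temperature, followed by a 5 min reaction with 15 nM final substrate and 10 min with AlphaScreen beads. Recombinant human Tdp1 was used at 1 nM final.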
BLM helicase inh = Bloom syndrome helicase (human) inhibition; Potency, µM (series often up to 56.1 µM), for inactives: at the highest dose activity change, negative = inhibition, hits mostly inhibitors; recombinant BLM DNA unwinding, fluorescence dequenching; AID 2528; P54132; actives 0.2% (n = 350,000);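 further: plate controls were vehicle for no effect and no enzyme for full effect; nearly all actives have a fitted effect of over 35% in size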
RECQ1 helicase = blocks DNA unwinding by human RECQ1 | AID 2549 | actives 0.54% (n = 240,000) | RECQ1 DNA unwinding, red fluorescence kinetic read | Potency, µM (highest dose often 57.3 µM), inactives show at the highest dose activity, negative = inhibition, hits mostly inhibitors;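 further: plate controls were vehicle for no effect and no enzyme for full effect; nearly all actives have a fitted effect of over 30% in size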
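RECQ1T1 50 nM; forked duplex (20 bp + 30-nt ss tails) 200 nM, ATP 2 mM final; pH 8.0, 2 mM MgCl2, 2.5 ug/ml poly(dI-dC); 15 min compound preincubation; discontinuous kinetic read over 2 h at RT.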
An asterisk follows results filed as active; i = inactive; ? = inconclusive; . = no result shown; ! = not active in a repeat; [ ] = remark or other dose. Only a selection was taken, and hits are over-represented in it overall. Unless noted, the call rests on the fitted dose curve; in most records, active means well fitted curve in the direction sought with a large enough effect; inconclusive means small, poorly fitted or top-dose-only effect, or another doubt; inactive means no such curve, though single readings can be large; an effect the other way counts as inactive or inconclusive. Unless noted, on the % scale 0 is the no-effect control and ±100 the full control effect; potency means the concentration at half of the fitted maximal effect.

SMILES | APEX1 inh | KDM4E inh | KAT2A inh | TDP1 block | BLM helicase inh | RECQ1 helicase
Cn1cccc1/C=C1\SC(=S)N(NC(=O)c2ccccc2O)C1=O | -1% | -8% | -8% | . | -4% | -1%
COc1cccc(=O)c2c(C)n(-c3cc(C)cc(C)c3)c(C)c12 | -6% | 1% | -5% | 8% | -8% | -10%
O=C(Nc1ccc(-n2nncc2-c2ccco2)cc1)c1cccc(F)c1 | -4% | -4% | ? | 3% | -11% | -8%
Clc1nssc1=Nc1ccccc1 | 8% | 10µM* | 4µM* | 9% | -12% | -15%
CC1Cc2ccccc2N1c1ncnc2c1nnn2Cc1ccccc1 (stereo unspecified) | 4% | ? | 22µM* | 2% | -2% | -9%
COc1ccc2sc(-c3ccc(S(C)(=O)=O)cc3)c(C(=O)NCCc3c[nH]c4ccccc34)c2c1 | -15% | . | -7% | 3% | . | .
COc1cccc(/C=N/Nc2nc3ccccc3[nH]2)c1O | -2% | 4.5µM* | -12% | 12% | -11% | -14%
CC1CC=CC2C1C(=O)N(Cc1ccccc1)C2c1ccc(-c2ccoc2)cc1F (stereo unspecified) | -4% | . | . | 3% | -10% | i
Cc1ccc(S(=O)(=O)Nc2cc(C)c(O)cc2C)cc1 | 0% | -10% | -17% | 4% | -7% | i
S=C(Nc1ccc(Cl)c(Cl)c1)N1CCCC1 | 57% | . | 2% | . | -4% | .
C[C@@]12CC[C@@H]3c4ccc(O)cc4CC[C@H]3[C@H]1CC[C@H]2O | 4%[21 µM] | -3%[25.5 µM] | 8%[21.4 µM] | 10%[21 µM] | -7%[21.4 µM] | i
CC1(OC(=O)CCc2ccccc2)C(=O)C=C2C=C3CCCN3C=C2C1=O (stereo unspecified) | ? | 18µM* | -17% | 4.5µM*! | ? | ?
CCCCCCCCCCCCCC[C@@H](O)[C@@H](O)[C@@H](N)CO | -1% | . | 40% | 10% | -2% | -10%
Cc1ccc(C)c(NC(=S)Nc2cccc3cnccc23)c1 | -1% | 28µM* | 1% | -3% | -7% | i
Cc1ccc(NC(=O)CCc2nnc3n(CC(C)C)c(=O)c4ccccc4n23)cc1C | . | . | -1% | 1% | -4% | .
Cc1cccc(N2CCN(C(=O)c3ccc4c(c3)NC(=O)C(CSCc3cccc(F)c3)N4)CC2C)c1 (stereo unspecified) | -6% | . | 14µM* | 3% | -6% | .
COc1ccc(/C=N/NC(=O)C2C(=O)NCC2c2ccccc2)c(OC)c1 (stereo unspecified) | 8% | -4% | 3% | 0% | 6% | -6%
C=CCc1ccccc1OCC(O)CNC1CCCC1 (stereo unspecified) | 93% | . | 3% | 5% | 1% | .
O=C1C2C3CCCC3=C3CCCC3C2C(=O)N1c1ccccc1Cl (stereo unspecified) | . | . | . | 1% | . | .
Cc1ccc(S(=O)(=O)N2CCN(c3nc(-c4cnccn4)nc4ccccc34)CC2)cc1 | . | . | . | 1% | . | .
COCCCNC1=C(Cl)C(=O)c2ccccc2C1=O | -6% | -24% | 0% | 4% | -10% | -3%
OC[C@@H](O)C(O)[C@H](O)CO | -4% | . | . | . | . | .
COCc1cc(CN2CCCC2)c(O)c2ncccc12 | -3% | 3.5µM* | -4% | 10% | -3% | -3%
O=C1CCCC2=C1C1(CCCC1)N=C(Nc1nc3cc4ccccc4cc3o1)N2 | . | . | . | 2% | . | .
O=c1cc(-c2ccc(O)cc2)oc2c1ccc1ccccc12 | 0% | . | 0% | . | . | .
SMILES | APEX1 inh | KDM4E inh | KAT2A inh | TDP1 block | BLM helicase inh | RECQ1 helicase
CCN(CC)c1ccc(N=Nc2nn(C)c(C)c2[N+](=O)[O-])cc1 | ? | 0% | -4% | 11% | -5% | -17%
CSCC[C@H](NC(=O)[C@@H]1CCCN1C(=O)[C@H](CCCN=C(N)N)NC(=O)[C@H](CC(C)C)NC(=O)[C@@H]1CCCN1C(=O)[C@@H](NC(=O)[C@@H](N)CCC(N)=O)C(C)C)C(=O)N[C@H](C(=O)N[C@@H](Cc1ccc(O)cc1)C(=O)N[C@@H](CCCCN)C(=O)O)[C@@H](C)O | -2% | . | 5% | 8% | 3% | 4%
O=C(O)c1ccc(NC(=S)NC(=O)c2ccc(-c3ccc(Br)cc3)o2)cc1 | -58% | . | 2% | 14µM* | -25% | .
CCCCC/C=C\C/C=C\C/C=C\CCCCC(=O)O | -16% | -2% | 14µM*! | -15% | 118% | 18%
COc1ccccc1CNC(=O)C1CCN(C2=NS(=O)(=O)C(c3ccc(C)c(C)c3)=C2C)CC1 | . | . | -4% | 1% | 1% | .
COc1cc([N+](=O)[O-])cc(/C=N/NC(=O)CSc2ccccn2)c1O | 9% | 20µM* | -4% | 9% | -4% | 18%
O=[N+]([O-])c1cc(Cl)cc(/C=N/NC(=S)Nc2ccc(S(=O)(=O)N3CCOCC3)cc2)c1O | -7% | 25µM* | ? | 12% | -11% | -10%
COc1ccc(-n2c(C)cc(/C=C3\SC(=S)N(Cc4ccco4)C3=O)c2C)cc1 | 1% | -1% | -2% | 8% | -5% | -8%
O=C(N/N=C/c1sc2ccccc2c1O)c1ccccc1 | 3% | 22µM* | 28% | 5% | -2% | -17%
COc1cccc(C2c3c(ncn(-c4cccnc4)c3=N)Oc3ccc4ccccc4c32)c1 (stereo unspecified) | . | . | . | 2% | . | .
CCOC(=O)C1=C(C)N=c2s/c(=C/c3ccc(OCC(=O)O)cc3)c(=O)n2C1c1ccc(SC)cc1 (stereo unspecified) | 7.5µM* | . | ? | . | ? | .
C=CCn1c(NS(=O)(=O)c2ccccc2)c(S(=O)(=O)c2ccc(C)cc2)c2nc3ccccc3nc21 | 5% | 0% | ? | 3% | 4.5µM* | -6%
CC(C)c1ccc(OCc2ccc(C(=O)O)o2)cc1 | ? | 7.9µM* | -13% | -10% | -1% | 18%
CC1=CC(C)(C)N2C(=O)C(=Nc3ccc(O)cc3)c3cccc1c32 | ? | 13µM* | 0% | 7% | 32µM* | -29%
CN=C1N[C@H](c2ccccc2)N(c2ccccc2)S1 | -7% | 7.9µM* | ? | 19% | -1% | i
CCn1c(SCC(=O)Nc2ccc(C)cc2)nc2sc3c(c2c1=O)CCN(C)C3 | 20% | . | -6% | 7% | 4% | .
CCCCCCCC/C=C/CCCCCCCC(=O)NCCOP(=O)(O)O | -8% | . | 7.1µM* | 5% | 0% | -12%
CC(=O)c1ccc2c(c1)C1C=CCC1C(C(=O)O)N2 (stereo unspecified) | ? | 2% | ? | 6% | -8% | i
Cc1cc(C)c2c(=O)n(CC(=O)NC3CCCC3)sc2n1 | 3% | ? | ? | . | 0% | -2%
